Rows were chosen to be rich in hits. Some 11% of all compounds tested hit in one or more screens of this group.
HCV inhibitor: qHTS Assay for Inhibitors of Hepatitis C Virus (HCV) | Huh7.5.1 HCVcc-Cre infection, luciferase reporter, 44 h | Potency, µM (series often up to 41.8 µM), inactives show top-dose activity change, negative = inhibition, most hits filed as inhibitors | hit rate 3.4% among 340,000 | AID 651820, 2012
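Compounds are dispensed onto cells plated 4 h earlier at 1,000 per well, with HCVcc-Cre virus (about 0.5 moi) added next. Following 44 h of culture, luminescent signal is measured for 15 sec after 15 min with substrate at room temperature.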
Pf growth 48h: Primary qHTS for delayed death inhibitors of the malarial parasite plastid, 48 hour incubation. P. falciparum luciferase growth in erythrocytes, 48 h. Potency, µM (series often up to 28.7 µM), without a hit: top-dose activity change, negative = inhibition, hits mostly inhibitors. hit rate 5.9% among 310,000. AID 504832, 2011
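Erythrocytes infected with P. falciparum carrying an integrated firefly luciferase reporter (2% hematocrit, 0.1% parasitemia final) were exposed to compounds in RPMI 1640 with 0.5% Albumax at 37 C, 5% CO2. Growth inhibition was scored as reduced luminescence.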
AMA1 RON2 block: qHTS for Inhibitors of AMA1-RON; Towards Development of Antimalarial Drug Lead: Primary Screen; AID 720542, 2013; AlphaScreen AMA1-biotinylated RON2 peptide binding; Potency, µM (highest dose often 58.2 µM), inactives show top-dose activity change, negative = inhibition, usual class: inhibitors; hit rate 0.2% among 360,000; Plasmodium falciparum AMA1 (3D7) - RON2 peptide interaction;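 note: 0% = vehicle wells and -100% = peptide control; nearly all actives have a fitted effect of over 45% in size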
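AMA1 (3D7) with his tag at 25 nM final met compounds first, then biotinylated RON2 peptide at 25 nM; detection used donor plus acceptor beads, 10 µg/mL apiece, read by AlphaScreen after 30 min at room temperature.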
Pf growth 96h: Primary qHTS for delayed death inhibitors of the malarial parasite plastid, 96 hour incubation | P. falciparum luciferase reporter growth, 96 h | hit rate 6.9% among 320,000 | Potency, µM (titrated, usually from 28.7 µM), for the others: top-dose activity change, negative = inhibition, usual class: inhibitors
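Plates of compound plus infected erythrocytes (2% hematocrit, 0.05% parasitemia final) incubate 96 hours, 37 C, 5% CO2. Detection reagent added; reduced luminescence from the parasites' luciferase reporter flags inhibition.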
Numbers without * were called inactive; ? = inconclusive; . = no result given; [ ] = another dose, or the depositor's remark. Calls come from the whole dose curve; as a rule, active = well fitted curve in the direction sought with a large enough effect; inconclusive = small, poorly fitted or top-dose-only effect, or another doubt; inactive = no such curve, though single readings can be large; an effect the other way counts as inactive or inconclusive. Unless noted, % is set by controls: 0 for no effect and ±100 for the full control effect; potency is the fitted concentration of half-maximal effect.

SMILES	HCV inhibitor	Pf growth 48h	AMA1 RON2 block	Pf growth 96h
Cc1ccc2cccc(NC(=O)c3ccc(Br)o3)c2n1	10µM*	-8%	-12%	-8%
COC(=O)C(CCSC)NC(=O)c1cc2c(n(-c3ccc(C)cc3)c1=O)CCCC2=O (centres undefined)	4%	23%	-1%	?
CCn1c(COc2ccccc2)nnc1SCC(=O)CC(=O)Nc1ccccc1OC	-6%	13µM*	7%	7.4µM*
CCC(=O)c1c[nH]c(C(=O)NCCCN2CCOCC2)c1	12%	1%	-10%	16%
COc1ccc(C(=O)NC2CCCCCC2)cc1OC1CCN(C(C)=O)CC1	-12%	3%	9%	?
Cc1cccc(OCC(=O)Nc2ccc3c(c2)nc(CCN2CCN(c4ccccn4)CC2)n3C)c1	6.3µM*	?	-5%	?
FC(F)(F)c1ccccc1Cc1c(C2CCCCC2)nc2c3ccccc3ccn12	.	.	-17%	.
COCCn1c(=NC(=O)C(C)(C)C)sc2cc([N+](=O)[O-])ccc21	0%	39%	-5%	91%
CCN1CCn2c3c(c4cc(C)ccc42)CCCC31 (centres undefined)	?	8.3µM*	-5%	55%
CCOC(=O)N1CCN(C(=O)CSc2ccc(-c3ccccc3OC)nn2)CC1	?	?	0%	4.7µM*
CCOC(=O)C1CCN(c2nnc(N3CCCC3=O)s2)CC1	-6%	58%	4%	0.83µM*
Cc1ccc(S(=O)(=O)NCC(=O)NCC(=O)N(C)Cc2ccc3ccccc3c2)cc1C	10µM*	-23%	0%	-15%
O=C(NCc1ccco1)c1ccc(Cn2c(=O)c3ccccc3n(Cc3cccc(F)c3)c2=O)cc1	-27%	.	1%	.
O=C(CN(C(=O)Cn1nnc(-c2ccccc2F)n1)c1cnc2ccccc2c1)NCC1CCCO1 (centres undefined)	3%	9.3µM*	2%	?
COc1ccc(CNC(=O)C(c2ccc(C)o2)N(Cc2cccs2)C(=O)Cc2cccs2)cc1 (centres undefined)	11µM*	15µM*	-1%	160%
CC(C)COCc1ccc(O)c2ncccc12	2.8µM*	?	-82%	8%
CCOC(=O)N1CCC(N2C(=O)c3ccccc3C2Nc2ccc(C)cc2)CC1 (centres undefined)	11%	.	-18%	9.3µM*
CCN1C(=O)[C@@H]2[C@@H](c3ccc(-c4ccc(C(C)=O)cc4)c(OC)c3)N3CCCC[C@@]3(C(=O)OC)[C@@H]2C1=O	-2%	2.9µM*	-3%	9.3µM*
COc1cc(-c2nnc(COC(=O)C3c4ccccc4Oc4ccccc43)o2)cc(OC)c1OC	-19%	-12%	-9%	.
COc1ccc(S(=O)(=O)N(C)C[C@@H]2Oc3cc(C#CC4CCCCC4)ccc3S(=O)(=O)N([C@@H](C)CO)C[C@@H]2C)cc1	.	.	-11%	.
Cc1[nH]c2ccccc2c1C(=O)CN1CCN(C/C=C/c2ccccc2)CC1	?	8.3µM*	10%	?
CCOC(=O)CSc1nc2cc(C(=O)OC)ccc2c(=O)n1CCN1CCOCC1	-7%	48%	2%	?
C/C(=N\Nc1ccc(Cl)c(Cl)c1)c1ccc(-n2ccnc2)cc1	?	12µM*	-16%	4.7µM*
CC(=O)N1c2ccc(S(=O)(=O)N3CCCC(C(=O)NCc4ccccc4Cl)C3)cc2CC1C (centres undefined)	?	?	-9%	?
COc1cc(OC)cc(C(=O)N[C@H](C(=O)Nc2nc(-c3ccc(OC)c(OC)c3)cs2)C(C)C)c1	?	13µM*	-5%	10µM*
SMILES	HCV inhibitor	Pf growth 48h	AMA1 RON2 block	Pf growth 96h
CCOCCCNC(=O)c1cc(Sc2nnc(C)s2)nc2ccccc12	10µM*	-24%	2%	-19%
COC(=O)[C@@]1(Cc2ccc(OC)cc2)[C@H]2c3cc(C(=O)N4CCCC4)n(CCSCCO)c3C[C@H]2CN1C(=O)c1ccccc1	-12%	1µM*	-6%	1.7µM*
COc1ccc(C(=O)CSc2nnc(-c3cc4ccccc4cc3O)n2Cc2ccco2)cc1	11µM*	2.3µM*	31%	-1%
Nc1nc(SCc2ccc3c(c2)OCO3)n[nH]1	2%	12%	-15%	29%
COc1ccc2c(c1OC)CN1CCc3cc4c(cc3[C@H]1C2)OCO4	11µM*	3.7µM*	-13%	0.72µM*
O=C(c1cc(COc2ccc3ncccc3c2)on1)N1CCCC(O)C1 (centres undefined)	?	49%	6%	?
Cc1ccc(NC(=O)CSc2nnc(Cc3cccn3C)n2-c2ccc(F)cc2)c(C)c1	-2%	.	-3%	9.3µM*
CCC(C)(C)C1CCC(=NNC(=S)Nc2ccccc2)CC1 (centres undefined)	6%	?	4%	4%
CN(CCC#N)C(=S)Nc1ccc(S(=O)(=O)N2CCOCC2)cc1	19%	-6%	-3%	8%
CC1(C)CC(=O)C=C(C(=O)N2CCCC(C(=O)c3cccc(C(F)(F)F)c3)C2)O1 (centres undefined)	?	-26%	13%	?
CC1(C)OC(=O)C(=CNC(CCC(N)=O)C(=O)O)C(=O)O1 (centres undefined)	23%	-9%	64%	11%
COc1c(C(CC(C)C)OC(C)=O)ccc2c1C(=O)OCc1cc(C)cc(O)c1O2 (centres undefined)	2.5µM*	8.3µM*	-14%	108%
COc1ccc(Cl)cc1C(=O)Nc1cccnc1	?	24%	-1%	1%
Nc1cc(C(Cl)=C(Cl)Cl)c(S(N)(=O)=O)cc1S(N)(=O)=O	?	6%	0%	37%
CCc1cc2c(=O)c(-c3cscn3)coc2c(CN(C)C)c1O	-7%	12µM*	3%	?
CCN(CC(=O)Nc1cc(Cl)ccc1C)C(=O)c1cc(S(=O)(=O)N2CCCCCC2)ccc1OC	?	?	0%	?
CCN(CC)S(=O)(=O)c1ccc(OC)c(NC(=O)COc2ccc3c(C)cc(=O)oc3c2)c1	?	?	0%	2.6µM*
O=C(CCN1CCN(c2ccccc2)CC1)Nc1cccc(Br)c1	-8%	?	-10%	?
CCc1cc(C(=O)OC)c(NC(=O)c2cc(Br)cs2)s1	-20%	-4%	19%	.
CCN(CC)S(=O)(=O)c1ccc2c(c1)N(CC(=O)Nc1ccc(NC(C)=O)cc1)C(=O)CO2	-8%	10%	-9%	?
Cc1ccc2cccc(NC(=S)NC(=O)c3ccn(C)n3)c2n1	32µM*	?	29%	-29%
C=CCN1CC(=O)N2C(c3ccccc3)c3[nH]c4ccccc4c3C[C@H]2C1=O (some centres undefined)	16%	?	-3%	?
Cc1cc(Br)ccc1NC(=O)CNC(=O)Cn1ncc(Cl)c(Cl)c1=O	2.2µM*	11%	-7%	1%
CCN(Cc1ccncc1)Cc1ccc(OC)cc1OC	5%	-2%	0%	-18%
O=C(NCc1ccccn1)c1ccc(Br)s1	16%	3.7µM*	58%	.

High-throughput results deposited in PubChem BioAssay by National Center for Advancing Translational Sciences (NCATS).
